{"source": "ChEMBL document CHEMBL1961873", "about": "“Compounds: GSK PKIS; Assays: Nanosyn kinase panel” (2012)", "key": {"[1]": {"biological_target": "RAC-alpha serine/threonine-protein kinase (Homo sapiens) (UniProt P31749)", "conditions": "at 0.1 µM"}, "[2]": {"biological_target": "RAC-alpha serine/threonine-protein kinase (Homo sapiens) (UniProt P31749)", "conditions": "at 1 µM"}, "[3]": {"biological_target": "RAC-beta serine/threonine-protein kinase (Homo sapiens) (UniProt P31751)", "conditions": "at 0.1 µM"}, "[4]": {"biological_target": "RAC-beta serine/threonine-protein kinase (Homo sapiens) (UniProt P31751)", "conditions": "at 1 µM"}, "[5]": {"biological_target": "RAC-gamma serine/threonine-protein kinase (Homo sapiens) (UniProt Q9Y243)", "conditions": "at 0.1 µM"}, "[6]": {"biological_target": "RAC-gamma serine/threonine-protein kinase (Homo sapiens) (UniProt Q9Y243)", "conditions": "at 1 µM"}, "[7]": {"biological_target": "G protein-coupled receptor kinase 6 (Homo sapiens) (UniProt P43250)", "sequence (P43250 whole entry, looked up)": "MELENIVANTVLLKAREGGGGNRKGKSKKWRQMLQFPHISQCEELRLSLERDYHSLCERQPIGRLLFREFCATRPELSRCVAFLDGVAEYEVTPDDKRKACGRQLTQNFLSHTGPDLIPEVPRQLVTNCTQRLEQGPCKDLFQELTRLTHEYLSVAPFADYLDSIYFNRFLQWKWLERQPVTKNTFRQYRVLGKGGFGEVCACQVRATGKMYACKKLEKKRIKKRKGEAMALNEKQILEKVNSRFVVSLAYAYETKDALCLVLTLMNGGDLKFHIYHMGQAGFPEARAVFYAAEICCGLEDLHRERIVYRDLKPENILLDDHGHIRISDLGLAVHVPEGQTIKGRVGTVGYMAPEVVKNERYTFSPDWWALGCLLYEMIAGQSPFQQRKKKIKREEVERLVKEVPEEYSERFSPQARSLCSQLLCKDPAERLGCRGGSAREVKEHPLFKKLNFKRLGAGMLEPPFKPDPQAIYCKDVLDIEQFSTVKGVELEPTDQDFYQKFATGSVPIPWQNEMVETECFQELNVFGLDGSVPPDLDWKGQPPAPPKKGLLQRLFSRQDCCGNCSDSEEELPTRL", "conditions": "at 0.1 µM"}, "[8]": {"biological_target": "G protein-coupled receptor kinase 6 (Homo sapiens) (UniProt P43250)", "conditions": "at 1 µM"}, "[9]": {"biological_target": "Rhodopsin kinase GRK7 (Homo sapiens) (UniProt Q8WTQ7)", "sequence (Q8WTQ7 whole entry)": "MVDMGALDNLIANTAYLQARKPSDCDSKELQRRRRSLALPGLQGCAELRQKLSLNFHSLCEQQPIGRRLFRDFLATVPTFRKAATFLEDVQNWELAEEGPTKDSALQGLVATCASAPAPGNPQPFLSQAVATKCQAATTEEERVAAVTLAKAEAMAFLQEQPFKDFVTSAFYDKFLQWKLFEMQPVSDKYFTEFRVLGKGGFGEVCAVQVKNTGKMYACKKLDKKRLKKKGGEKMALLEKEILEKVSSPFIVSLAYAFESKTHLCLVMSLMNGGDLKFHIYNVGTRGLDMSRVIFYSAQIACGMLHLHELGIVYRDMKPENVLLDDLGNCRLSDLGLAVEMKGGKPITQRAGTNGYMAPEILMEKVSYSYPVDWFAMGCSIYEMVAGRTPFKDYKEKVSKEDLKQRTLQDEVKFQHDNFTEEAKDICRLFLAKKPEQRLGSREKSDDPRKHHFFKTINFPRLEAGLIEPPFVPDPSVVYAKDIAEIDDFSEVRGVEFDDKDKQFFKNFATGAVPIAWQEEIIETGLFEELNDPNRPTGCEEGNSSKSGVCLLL", "conditions": "at 0.1 µM"}, "[10]": {"biological_target": "Rhodopsin kinase GRK7 (Homo sapiens) (UniProt Q8WTQ7)", "conditions": "at 1 µM"}, "[11]": {"biological_target": "Serine/threonine-protein kinase MRCK alpha (Homo sapiens) (UniProt Q5VT25)", "conditions": "at 0.1 µM"}, "[12]": {"biological_target": "Serine/threonine-protein kinase MRCK alpha (Homo sapiens) (UniProt Q5VT25)", "conditions": "at 1 µM"}, "[13]": {"biological_target": "Serine/threonine-protein kinase MRCK beta (Homo sapiens) (UniProt Q9Y5S2)", "sequence (Q9Y5S2 whole entry)": "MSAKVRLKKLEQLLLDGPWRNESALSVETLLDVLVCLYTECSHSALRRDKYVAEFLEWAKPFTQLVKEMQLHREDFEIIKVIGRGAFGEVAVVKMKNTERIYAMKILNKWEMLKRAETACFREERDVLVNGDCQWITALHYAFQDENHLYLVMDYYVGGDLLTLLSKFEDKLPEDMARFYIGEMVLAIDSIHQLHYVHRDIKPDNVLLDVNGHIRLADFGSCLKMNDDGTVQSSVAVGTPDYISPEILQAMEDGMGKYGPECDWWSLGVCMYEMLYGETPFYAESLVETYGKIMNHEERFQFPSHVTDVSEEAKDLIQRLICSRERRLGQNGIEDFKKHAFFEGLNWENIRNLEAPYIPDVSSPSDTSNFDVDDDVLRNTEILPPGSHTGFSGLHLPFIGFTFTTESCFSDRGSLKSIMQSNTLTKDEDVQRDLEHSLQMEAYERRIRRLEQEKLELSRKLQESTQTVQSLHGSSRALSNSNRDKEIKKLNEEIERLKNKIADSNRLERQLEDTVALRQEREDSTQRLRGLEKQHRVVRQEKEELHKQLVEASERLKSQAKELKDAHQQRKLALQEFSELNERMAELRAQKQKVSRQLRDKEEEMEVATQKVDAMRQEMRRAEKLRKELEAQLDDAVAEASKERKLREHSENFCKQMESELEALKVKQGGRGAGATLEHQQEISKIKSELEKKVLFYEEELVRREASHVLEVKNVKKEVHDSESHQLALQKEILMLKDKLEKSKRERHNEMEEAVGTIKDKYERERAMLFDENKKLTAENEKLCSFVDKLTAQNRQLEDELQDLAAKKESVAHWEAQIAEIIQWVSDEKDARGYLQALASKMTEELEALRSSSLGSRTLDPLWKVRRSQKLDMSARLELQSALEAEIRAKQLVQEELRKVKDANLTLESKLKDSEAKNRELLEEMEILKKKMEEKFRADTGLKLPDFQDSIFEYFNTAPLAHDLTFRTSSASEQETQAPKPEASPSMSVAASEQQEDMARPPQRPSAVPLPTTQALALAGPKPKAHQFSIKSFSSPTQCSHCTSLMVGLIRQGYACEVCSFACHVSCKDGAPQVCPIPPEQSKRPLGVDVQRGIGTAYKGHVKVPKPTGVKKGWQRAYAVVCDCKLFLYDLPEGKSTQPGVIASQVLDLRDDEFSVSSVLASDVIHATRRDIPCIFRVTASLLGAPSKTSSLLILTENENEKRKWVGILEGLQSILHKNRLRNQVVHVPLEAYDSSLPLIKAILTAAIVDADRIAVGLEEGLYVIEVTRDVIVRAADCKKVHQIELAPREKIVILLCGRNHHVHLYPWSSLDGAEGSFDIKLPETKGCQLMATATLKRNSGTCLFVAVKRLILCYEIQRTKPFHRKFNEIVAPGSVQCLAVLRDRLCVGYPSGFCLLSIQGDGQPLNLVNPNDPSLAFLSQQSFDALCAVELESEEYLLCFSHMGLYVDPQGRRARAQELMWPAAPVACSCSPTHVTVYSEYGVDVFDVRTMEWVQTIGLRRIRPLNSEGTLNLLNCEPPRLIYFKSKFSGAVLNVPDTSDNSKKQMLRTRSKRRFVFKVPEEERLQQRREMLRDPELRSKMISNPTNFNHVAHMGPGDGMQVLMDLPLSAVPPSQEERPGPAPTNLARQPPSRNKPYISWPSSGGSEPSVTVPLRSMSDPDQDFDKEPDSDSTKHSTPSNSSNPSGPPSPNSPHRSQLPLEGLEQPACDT", "conditions": "at 0.1 µM"}, "[14]": {"biological_target": "Serine/threonine-protein kinase MRCK beta (Homo sapiens) (UniProt Q9Y5S2)", "conditions": "at 1 µM"}, "[15]": {"biological_target": "Ribosomal protein S6 kinase alpha-5 (Homo sapiens) (UniProt O75582)", "conditions": "at 0.1 µM"}, "[16]": {"biological_target": "Ribosomal protein S6 kinase alpha-5 (Homo sapiens) (UniProt O75582)", "conditions": "at 1 µM"}, "[17]": {"biological_target": "Ribosomal protein S6 kinase alpha-4 (Homo sapiens) (UniProt O75676)", "conditions": "at 0.1 µM"}, "[18]": {"biological_target": "Ribosomal protein S6 kinase alpha-4 (Homo sapiens) (UniProt O75676)", "conditions": "at 1 µM"}, "[19]": {"biological_target": "Ribosomal protein S6 kinase beta-1 (Homo sapiens) (UniProt P23443)", "conditions": "at 0.1 µM"}, "[20]": {"biological_target": "Ribosomal protein S6 kinase beta-1 (Homo sapiens) (UniProt P23443)", "conditions": "at 1 µM"}, "[21]": {"biological_target": "3-phosphoinositide-dependent protein kinase 1 (Homo sapiens) (UniProt O15530)", "conditions": "at 0.1 µM"}, "[22]": {"biological_target": "cAMP-dependent protein kinase catalytic subunit alpha (Homo sapiens) (UniProt P17612)", "conditions": "at 0.1 µM"}, "[23]": {"biological_target": "cAMP-dependent protein kinase catalytic subunit alpha (Homo sapiens) (UniProt P17612)", "conditions": "at 1 µM"}, "[24]": {"biological_target": "Protein kinase C alpha type (Homo sapiens) (UniProt P17252)", "conditions": "at 0.1 µM"}, "[25]": {"biological_target": "Protein kinase C alpha type (Homo sapiens) (UniProt P17252)", "conditions": "at 1 µM"}, "[26]": {"biological_target": "Protein kinase C beta type (Homo sapiens) (UniProt P05771)", "sequence (P05771 2-671 limits assumed)": "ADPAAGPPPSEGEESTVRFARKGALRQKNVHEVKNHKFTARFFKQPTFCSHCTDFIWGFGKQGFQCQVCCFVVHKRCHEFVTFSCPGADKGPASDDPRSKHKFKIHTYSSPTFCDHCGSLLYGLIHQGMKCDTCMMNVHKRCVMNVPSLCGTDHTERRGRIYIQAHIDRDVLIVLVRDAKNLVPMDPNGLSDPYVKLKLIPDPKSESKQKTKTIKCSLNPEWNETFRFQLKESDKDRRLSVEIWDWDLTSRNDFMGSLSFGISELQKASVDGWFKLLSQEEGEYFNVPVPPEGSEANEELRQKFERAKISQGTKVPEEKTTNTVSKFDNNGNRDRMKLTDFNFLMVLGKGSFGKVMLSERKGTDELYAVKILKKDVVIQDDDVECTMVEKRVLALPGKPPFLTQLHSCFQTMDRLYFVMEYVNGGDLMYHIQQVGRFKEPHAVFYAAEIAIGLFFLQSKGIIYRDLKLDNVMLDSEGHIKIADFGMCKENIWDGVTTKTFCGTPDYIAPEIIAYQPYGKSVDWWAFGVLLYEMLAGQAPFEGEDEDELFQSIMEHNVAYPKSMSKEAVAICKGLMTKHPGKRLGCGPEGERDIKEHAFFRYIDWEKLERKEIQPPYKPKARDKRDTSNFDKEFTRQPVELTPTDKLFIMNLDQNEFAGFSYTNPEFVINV", "conditions": "at 0.1 µM"}, "[27]": {"biological_target": "Protein kinase C beta type (Homo sapiens) (UniProt P05771)", "conditions": "at 1 µM"}, "[28]": {"biological_target": "Protein kinase C eta type (Homo sapiens) (UniProt P24723)", "sequence (P24723 whole entry)": "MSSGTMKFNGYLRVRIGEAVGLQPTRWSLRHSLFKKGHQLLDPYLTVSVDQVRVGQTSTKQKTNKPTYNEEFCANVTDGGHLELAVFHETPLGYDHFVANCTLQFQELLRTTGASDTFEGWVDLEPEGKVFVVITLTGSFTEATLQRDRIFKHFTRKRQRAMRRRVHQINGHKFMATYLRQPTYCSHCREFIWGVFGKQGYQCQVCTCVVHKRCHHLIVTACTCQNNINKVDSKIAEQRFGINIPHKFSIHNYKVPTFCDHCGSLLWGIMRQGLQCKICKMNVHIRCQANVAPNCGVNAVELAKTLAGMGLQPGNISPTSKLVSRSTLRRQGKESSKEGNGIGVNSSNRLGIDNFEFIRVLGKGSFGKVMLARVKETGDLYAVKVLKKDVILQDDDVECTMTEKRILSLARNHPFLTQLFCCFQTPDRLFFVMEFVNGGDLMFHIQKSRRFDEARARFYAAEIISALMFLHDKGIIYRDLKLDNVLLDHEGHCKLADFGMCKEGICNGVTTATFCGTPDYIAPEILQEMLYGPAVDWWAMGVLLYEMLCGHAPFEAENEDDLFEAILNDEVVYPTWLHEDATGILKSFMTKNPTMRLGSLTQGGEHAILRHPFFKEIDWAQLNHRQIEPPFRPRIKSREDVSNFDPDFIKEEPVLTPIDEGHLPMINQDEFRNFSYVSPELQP", "conditions": "at 0.1 µM"}, "[29]": {"biological_target": "Protein kinase C eta type (Homo sapiens) (UniProt P24723)", "conditions": "at 1 µM"}, "[30]": {"biological_target": "Protein kinase C gamma type (Homo sapiens) (UniProt P05129)", "conditions": "at 0.1 µM"}, "[31]": {"biological_target": "Protein kinase C gamma type (Homo sapiens) (UniProt P05129)", "conditions": "at 1 µM"}, "[32]": {"biological_target": "Protein kinase C iota type (Homo sapiens) (UniProt P41743)", "conditions": "at 0.1 µM"}, "[33]": {"biological_target": "Protein kinase C iota type (Homo sapiens) (UniProt P41743)", "conditions": "at 1 µM"}, "[34]": {"biological_target": "Protein kinase C theta type (Homo sapiens) (UniProt Q04759)", "conditions": "at 0.1 µM"}, "[35]": {"biological_target": "Protein kinase C theta type (Homo sapiens) (UniProt Q04759)", "conditions": "at 1 µM"}, "[36]": {"biological_target": "Protein kinase C beta type (Homo sapiens) (UniProt P05771)", "conditions": "at 0.1 µM", "remark": "listed apart in the source"}, "[37]": {"biological_target": "Protein kinase C beta type (Homo sapiens) (UniProt P05771)", "conditions": "at 1 µM", "remark": "listed apart in the source"}, "[38]": {"biological_target": "Serine/threonine-protein kinase D1 (Homo sapiens) (UniProt Q15139)", "conditions": "at 0.1 µM"}, "[39]": {"biological_target": "Serine/threonine-protein kinase D1 (Homo sapiens) (UniProt Q15139)", "conditions": "at 1 µM"}, "[40]": {"biological_target": "Serine/threonine-protein kinase D2 (Homo sapiens) (UniProt Q9BZL6)", "conditions": "at 0.1 µM"}, "[41]": {"biological_target": "Serine/threonine-protein kinase D2 (Homo sapiens) (UniProt Q9BZL6)", "conditions": "at 1 µM"}, "[42]": {"biological_target": "Serine/threonine-protein kinase D3 (Homo sapiens) (UniProt O94806)", "conditions": "at 0.1 µM"}, "[43]": {"biological_target": "Serine/threonine-protein kinase D3 (Homo sapiens) (UniProt O94806)", "conditions": "at 1 µM"}, "[44]": {"biological_target": "cGMP-dependent protein kinase 1 (Homo sapiens) (UniProt Q13976)", "conditions": "at 0.1 µM"}, "[45]": {"biological_target": "cGMP-dependent protein kinase 1 (Homo sapiens) (UniProt Q13976)", "conditions": "at 1 µM"}, "[46]": {"biological_target": "cGMP-dependent protein kinase 2 (Homo sapiens) (UniProt Q13237)", "sequence (Q13237 whole entry)": "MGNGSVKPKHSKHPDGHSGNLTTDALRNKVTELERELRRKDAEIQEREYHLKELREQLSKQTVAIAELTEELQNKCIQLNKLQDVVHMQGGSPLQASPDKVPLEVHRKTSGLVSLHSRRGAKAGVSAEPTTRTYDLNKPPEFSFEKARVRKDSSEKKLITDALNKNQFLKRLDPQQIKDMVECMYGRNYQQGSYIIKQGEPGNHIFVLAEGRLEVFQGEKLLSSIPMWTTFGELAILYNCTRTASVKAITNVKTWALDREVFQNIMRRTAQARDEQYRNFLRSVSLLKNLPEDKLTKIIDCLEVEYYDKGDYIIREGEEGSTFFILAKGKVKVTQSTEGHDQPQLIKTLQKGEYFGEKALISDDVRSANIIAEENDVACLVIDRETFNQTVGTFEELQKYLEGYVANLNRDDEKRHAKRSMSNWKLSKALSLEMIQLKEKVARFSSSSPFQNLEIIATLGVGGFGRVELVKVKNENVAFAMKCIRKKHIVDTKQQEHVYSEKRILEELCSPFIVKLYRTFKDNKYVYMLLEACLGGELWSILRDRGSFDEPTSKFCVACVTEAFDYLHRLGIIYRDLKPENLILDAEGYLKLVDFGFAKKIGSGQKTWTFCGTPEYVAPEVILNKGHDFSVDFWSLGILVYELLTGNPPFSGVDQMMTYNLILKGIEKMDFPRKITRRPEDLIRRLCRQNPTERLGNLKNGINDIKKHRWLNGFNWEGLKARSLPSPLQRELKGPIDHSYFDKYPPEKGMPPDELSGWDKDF", "conditions": "at 0.1 µM"}, "[47]": {"biological_target": "cGMP-dependent protein kinase 2 (Homo sapiens) (UniProt Q13237)", "conditions": "at 1 µM"}, "[48]": {"biological_target": "cAMP-dependent protein kinase catalytic subunit PRKX (Homo sapiens) (UniProt P51817)", "conditions": "at 0.1 µM"}, "[49]": {"biological_target": "cAMP-dependent protein kinase catalytic subunit PRKX (Homo sapiens) (UniProt P51817)", "conditions": "at 1 µM"}, "[50]": {"biological_target": "Rho-associated protein kinase 1 (Homo sapiens) (UniProt Q13464)", "conditions": "at 0.1 µM"}, "[51]": {"biological_target": "Rho-associated protein kinase 1 (Homo sapiens) (UniProt Q13464)", "conditions": "at 1 µM"}, "[52]": {"biological_target": "Rho-associated protein kinase 2 (Homo sapiens) (UniProt O75116)", "conditions": "at 0.1 µM"}, "[53]": {"biological_target": "Rho-associated protein kinase 2 (Homo sapiens) (UniProt O75116)", "conditions": "at 1 µM"}, "[54]": {"biological_target": "Ribosomal protein S6 kinase alpha-1 (Homo sapiens) (UniProt Q15418)", "conditions": "at 0.1 µM"}, "[55]": {"biological_target": "Ribosomal protein S6 kinase alpha-1 (Homo sapiens) (UniProt Q15418)", "conditions": "at 1 µM"}}}
{"smiles": "CNC(=O)Oc1cc(C)c(/C=C/c2cncc(C(=O)NC)c2)c(C)c1", "values": [{"measurement": "inhibition", "setting": "[1]", "result": 1.66, "unit": "%"}, {"measurement": "inhibition", "setting": "[2]", "result": 1.83, "unit": "%"}, {"measurement": "inhibition", "setting": "[3]", "result": 0.76, "unit": "%"}, {"measurement": "inhibition", "setting": "[4]", "result": 1.15, "unit": "%"}, {"measurement": "inhibition", "setting": "[5]", "result": 1.57, "unit": "%"}, {"measurement": "inhibition", "setting": "[6]", "result": 1.51, "unit": "%"}, {"measurement": "inhibition", "setting": "[7]", "result": 2.38, "unit": "%"}, {"measurement": "inhibition", "setting": "[8]", "result": -2.05, "unit": "%"}, {"measurement": "inhibition", "setting": "[9]", "result": 0.83, "unit": "%"}, {"measurement": "inhibition", "setting": "[10]", "result": -7.52, "unit": "%"}, {"measurement": "inhibition", "setting": "[11]", "result": 0.96, "unit": "%"}, {"measurement": "inhibition", "setting": "[12]", "result": 1.01, "unit": "%"}, {"measurement": "inhibition", "setting": "[13]", "result": 0.52, "unit": "%"}, {"measurement": "inhibition", "setting": "[14]", "result": 2.49, "unit": "%"}, {"measurement": "inhibition", "setting": "[15]", "result": -0.65, "unit": "%"}, {"measurement": "inhibition", "setting": "[16]", "result": 2.76, "unit": "%"}, {"measurement": "inhibition", "setting": "[17]", "result": 0.7, "unit": "%"}, {"measurement": "inhibition", "setting": "[18]", "result": 5.41, "unit": "%"}, {"measurement": "inhibition", "setting": "[19]", "result": 2.74, "unit": "%"}, {"measurement": "inhibition", "setting": "[20]", "result": 2.7, "unit": "%"}, {"measurement": "inhibition", "setting": "[21]", "result": 3.92, "unit": "%"}, {"measurement": "inhibition", "setting": "[22]", "result": 1.8, "unit": "%"}, {"measurement": "inhibition", "setting": "[23]", "result": 1.69, "unit": "%"}, {"measurement": "inhibition", "setting": "[24]", "result": 0.7, "unit": "%"}, {"measurement": "inhibition", "setting": "[25]", "result": 2.8, "unit": "%"}, {"measurement": "inhibition", "setting": "[26]", "result": -0.06, "unit": "%"}, {"measurement": "inhibition", "setting": "[27]", "result": 0.33, "unit": "%"}, {"measurement": "inhibition", "setting": "[28]", "result": 0.72, "unit": "%"}, {"measurement": "inhibition", "setting": "[29]", "result": 3.06, "unit": "%"}, {"measurement": "inhibition", "setting": "[30]", "result": 2.88, "unit": "%"}, {"measurement": "inhibition", "setting": "[31]", "result": 5.84, "unit": "%"}, {"measurement": "inhibition", "setting": "[32]", "result": 1.28, "unit": "%"}, {"measurement": "inhibition", "setting": "[33]", "result": 3.8, "unit": "%"}, {"measurement": "inhibition", "setting": "[34]", "result": 0.64, "unit": "%"}, {"measurement": "inhibition", "setting": "[35]", "result": -0.84, "unit": "%"}, {"measurement": "inhibition", "setting": "[36]", "result": 1.05, "unit": "%"}, {"measurement": "inhibition", "setting": "[37]", "result": 0.33, "unit": "%"}, {"measurement": "inhibition", "setting": "[38]", "result": 1.91, "unit": "%"}, {"measurement": "inhibition", "setting": "[39]", "result": 4.8, "unit": "%"}, {"measurement": "inhibition", "setting": "[40]", "result": 3, "unit": "%"}, {"measurement": "inhibition", "setting": "[41]", "result": 4.22, "unit": "%"}, {"measurement": "inhibition", "setting": "[42]", "result": 2.02, "unit": "%"}, {"measurement": "inhibition", "setting": "[43]", "result": 3.35, "unit": "%"}, {"measurement": "inhibition", "setting": "[44]", "result": 3.13, "unit": "%"}, {"measurement": "inhibition", "setting": "[45]", "result": 4.05, "unit": "%"}, {"measurement": "inhibition", "setting": "[46]", "result": 3.07, "unit": "%"}, {"measurement": "inhibition", "setting": "[47]", "result": 5.39, "unit": "%"}, {"measurement": "inhibition", "setting": "[48]", "result": 1.78, "unit": "%"}, {"measurement": "inhibition", "setting": "[49]", "result": 0.62, "unit": "%"}, {"measurement": "inhibition", "setting": "[50]", "result": 0.86, "unit": "%"}, {"measurement": "inhibition", "setting": "[51]", "result": 4.25, "unit": "%"}, {"measurement": "inhibition", "setting": "[52]", "result": 1.43, "unit": "%"}, {"measurement": "inhibition", "setting": "[53]", "result": 3.24, "unit": "%"}, {"measurement": "inhibition", "setting": "[54]", "result": 2.03, "unit": "%"}, {"measurement": "inhibition", "setting": "[55]", "result": 4.8, "unit": "%"}]}
